Molecules are shown by their SMILES. Where “and” joins values, the source holds several entries; their conditions need not be identical. Equal entries are not always repeated. Calls of active or inactive are those of the source.

A short description of assay [1]: small molecules captured by biotinylated probe aFSTL3 – biochemical, small-molecule microarray, fluorescence 635/667, stem cell growth factor project, primary screen (AID 1064).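 Further: measures binding of the biotinylated anti-FSTL3 antibody to printed compounds.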 Conditions: higher = more signal.
Assay [2] in a line: binders from COS7 lysate, DM2A8 probe, primary screen, torsin A project, cell lysate, small-molecule microarray, fluorescence 635/667 (AID 1065). Conditions: higher = more signal, COS7 lysate expressing mutant human TOR1A.
The nature of assay [3]: small molecules captured by biotinylated probe aFGF2 – biochemical, small-molecule microarray, fluorescence 635/667, stem cell growth factor project, primary screen (AID 1067).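 Further: measures binding of biotinylated aFGF2 protein to printed compounds on slides; z-score merges feature fluorescence and signal-to-noise across triplicate slides.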 The note with it: higher = more signal.
Assay [4] can be described thus: small molecules captured by biotinylated probe aFGF10 – biochemical, small-molecule microarray, fluorescence 635/667, stem cell growth factor project, primary screen (AID 1071).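 Further: score merges 667 nm spot intensity and signal to noise from triplicate slides.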 The note with it: higher = more signal.
Assay [5] addresses Neurogenic locus notch homolog protein 2 (Homo sapiens) (UniProt Q04721). As to the kind of experiment: small molecules binding Notch2 protein – biochemical, small-molecule microarray, 635 nm fluorescence, stem cell growth factors, primary screen (AID 1073). The note with it: higher = more signal.
For assay [6], the target named is Pro-neuregulin-1, membrane-bound isoform (Homo sapiens) (UniProt Q02297). The experiment in a line: small molecules binding neuregulin-1 protein – biochemical, small-molecule microarray, fluorescence 635/667, psychiatric disease protein project, primary screen (AID 1075).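 Further: score combines 667 nm spot fluorescence with signal to noise.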 The note with it: NRG1 binding, 635 nm fluorescence, higher = more signal.
The test system of assay [7] is Neuregulin-1 EGF-like domain. As to the kind of experiment: small molecules binding NRG1 EGF domain – biochemical, small-molecule microarray, 635 nm fluorescence, primary screen (AID 1081).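 Further: binding of the protein to compounds printed on small-molecule microarray slides.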 Conditions: higher = more signal.
The nature of assay [8]: FRG1 expression reporter modulators in myotubes – cell-based, C2C12 myotubes, firefly/Renilla luciferase, luminescence, FRG1 inhibition for FSHD, primary screen (AID 1084). The note with it: FRG1 promoter luciferase, higher = more signal, called active from +8 up or from −8 down.
Assay [9] in a line: small molecules captured by biotinylated probe aFST – biochemical, small-molecule microarray, fluorescence 635/667, stem cell growth factor project, primary screen (AID 1086).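 Further: score merges 667 nm fluorescence with signal-to-noise of each printed compound spot.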 The note with it: higher = more signal.
Assay [10] in a line: binders of probe aHhip on microarray, primary screen, stem cell growth factor project, biochemical, small-molecule microarray, fluorescence 635/667 (AID 1087).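 Further: score merges spot fluorescence at 667nm with spot signal to noise ratio.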 Conditions: higher = more signal.
For assay [11], the system named is PRMT1 (protein arginine N-methyltransferase 1). As to the kind of experiment: small molecules binding arginine methyltransferase PRMT1 – biochemical, small-molecule microarray, 635 nm fluorescence, primary screen (AID 1088).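 Further: binding of Prmt1 protein to compounds spotted on small-molecule microarray slides.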 The note with it: higher = more signal.
Assay [12] in a line: growth effects on S. cerevisiae YJM789 – YJM789 clinical isolate, OD600, 24 h, basal, primary screen (AID 1089).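 Further: growth of clinical yeast isolate S. cerevisiae YJM 789 seeded 1000 cells per well; test concentration not given here.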 The note with it: higher = more signal, called active from +8 up or from −8 down.
Assay [13] can be described thus: S. pombe growth modifiers, basal conditions – strain 972, OD600, 24 h, no modulator, primary screen (AID 1090).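 Further: basal condition with compound alone and no growth modifier present; test concentration not given here.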 Conditions: S. pombe 972 growth, higher = more signal, called active from +8 up or from −8 down.
Assay [14] is described as follows: budding yeast growth modifiers under rapamycin – strain BY4716, OD600, 96 h, primary screen (AID 1091). Further: test concentration not given here. The note with it: S. cerevisiae BY4716 + rapamycin, higher = more signal, called active from +8 up or from −8 down.
Assay [15] concerns the target Torsin-1A-interacting protein 2 (Homo sapiens) (UniProt Q8NFQ8). The experiment in a line: small molecules binding lysate-expressed LULL1 – cell lysate, human LULL1 lysate, 635/667 nm fluorescence, primary screen (AID 1092).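 Further: probe is lysate of COS7 cells overexpressing human LULL1; score merges per-feature 667 nm fluorescence with signal-to-noise.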 Conditions: small-molecule microarray, hLULL1 lysate binding, 635 nm fluorescence; higher = more signal.
Assay [16] can be described thus: optical density change of DRC41 E. coli – strain DRC41, OD650, 24 h, E. coli filamentation project, primary screen (AID 1093).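 Further: MC1000 strain lacking acrAB efflux and sulA so SOS filamentation is blocked; test concentration not given here.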 Conditions: E. coli DRC41 growth, higher = more signal, called active from +8 up or from −8 down.
Assay [17] can be described thus: probe aLefty2 binding to arrayed compounds – biochemical, biotinylated probe, 635/667 nm fluorescence, primary screen (AID 1094).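 Further: score merges spot fluorescence near 667 nm with spot signal-to-noise ratio.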 The note with it: small-molecule microarray, higher = more signal.
Assay [18] concerns Noggin (protein binding on small-molecule microarray). As to the kind of experiment: small molecules binding Noggin protein – biochemical, 635/667 nm fluorescence, primary screen (AID 1095).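 Further: score merges 667 nm feature fluorescence with signal to noise over triplicate slides.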 The note with it: 635 nm fluorescence, higher = more signal.
Assay [19] concerns the target Neurogenic locus notch homolog protein 3 (Homo sapiens) (UniProt Q9UM47). The experiment in a line: small molecules binding NOTCH3 protein – biochemical, 635/667 nm fluorescence, primary screen (AID 1096). Conditions: small-molecule microarray, 635 nm fluorescence, higher = more signal.
Assay [20] in a line: probe aEGFR binding to arrayed compounds – biochemical, biotinylated probe, 635/667 nm fluorescence, primary screen (AID 1097).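 Further: probe is a biotinylated anti-EGFR antibody binding compounds printed on slides; score combines fluorescence near 667 nm and signal to noise of each spot.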 Conditions: small-molecule microarray, higher = more signal.

Sequence of Neurogenic locus notch homolog protein 2 (Homo sapiens) (Q04721 whole entry, looked up, canonical isoform): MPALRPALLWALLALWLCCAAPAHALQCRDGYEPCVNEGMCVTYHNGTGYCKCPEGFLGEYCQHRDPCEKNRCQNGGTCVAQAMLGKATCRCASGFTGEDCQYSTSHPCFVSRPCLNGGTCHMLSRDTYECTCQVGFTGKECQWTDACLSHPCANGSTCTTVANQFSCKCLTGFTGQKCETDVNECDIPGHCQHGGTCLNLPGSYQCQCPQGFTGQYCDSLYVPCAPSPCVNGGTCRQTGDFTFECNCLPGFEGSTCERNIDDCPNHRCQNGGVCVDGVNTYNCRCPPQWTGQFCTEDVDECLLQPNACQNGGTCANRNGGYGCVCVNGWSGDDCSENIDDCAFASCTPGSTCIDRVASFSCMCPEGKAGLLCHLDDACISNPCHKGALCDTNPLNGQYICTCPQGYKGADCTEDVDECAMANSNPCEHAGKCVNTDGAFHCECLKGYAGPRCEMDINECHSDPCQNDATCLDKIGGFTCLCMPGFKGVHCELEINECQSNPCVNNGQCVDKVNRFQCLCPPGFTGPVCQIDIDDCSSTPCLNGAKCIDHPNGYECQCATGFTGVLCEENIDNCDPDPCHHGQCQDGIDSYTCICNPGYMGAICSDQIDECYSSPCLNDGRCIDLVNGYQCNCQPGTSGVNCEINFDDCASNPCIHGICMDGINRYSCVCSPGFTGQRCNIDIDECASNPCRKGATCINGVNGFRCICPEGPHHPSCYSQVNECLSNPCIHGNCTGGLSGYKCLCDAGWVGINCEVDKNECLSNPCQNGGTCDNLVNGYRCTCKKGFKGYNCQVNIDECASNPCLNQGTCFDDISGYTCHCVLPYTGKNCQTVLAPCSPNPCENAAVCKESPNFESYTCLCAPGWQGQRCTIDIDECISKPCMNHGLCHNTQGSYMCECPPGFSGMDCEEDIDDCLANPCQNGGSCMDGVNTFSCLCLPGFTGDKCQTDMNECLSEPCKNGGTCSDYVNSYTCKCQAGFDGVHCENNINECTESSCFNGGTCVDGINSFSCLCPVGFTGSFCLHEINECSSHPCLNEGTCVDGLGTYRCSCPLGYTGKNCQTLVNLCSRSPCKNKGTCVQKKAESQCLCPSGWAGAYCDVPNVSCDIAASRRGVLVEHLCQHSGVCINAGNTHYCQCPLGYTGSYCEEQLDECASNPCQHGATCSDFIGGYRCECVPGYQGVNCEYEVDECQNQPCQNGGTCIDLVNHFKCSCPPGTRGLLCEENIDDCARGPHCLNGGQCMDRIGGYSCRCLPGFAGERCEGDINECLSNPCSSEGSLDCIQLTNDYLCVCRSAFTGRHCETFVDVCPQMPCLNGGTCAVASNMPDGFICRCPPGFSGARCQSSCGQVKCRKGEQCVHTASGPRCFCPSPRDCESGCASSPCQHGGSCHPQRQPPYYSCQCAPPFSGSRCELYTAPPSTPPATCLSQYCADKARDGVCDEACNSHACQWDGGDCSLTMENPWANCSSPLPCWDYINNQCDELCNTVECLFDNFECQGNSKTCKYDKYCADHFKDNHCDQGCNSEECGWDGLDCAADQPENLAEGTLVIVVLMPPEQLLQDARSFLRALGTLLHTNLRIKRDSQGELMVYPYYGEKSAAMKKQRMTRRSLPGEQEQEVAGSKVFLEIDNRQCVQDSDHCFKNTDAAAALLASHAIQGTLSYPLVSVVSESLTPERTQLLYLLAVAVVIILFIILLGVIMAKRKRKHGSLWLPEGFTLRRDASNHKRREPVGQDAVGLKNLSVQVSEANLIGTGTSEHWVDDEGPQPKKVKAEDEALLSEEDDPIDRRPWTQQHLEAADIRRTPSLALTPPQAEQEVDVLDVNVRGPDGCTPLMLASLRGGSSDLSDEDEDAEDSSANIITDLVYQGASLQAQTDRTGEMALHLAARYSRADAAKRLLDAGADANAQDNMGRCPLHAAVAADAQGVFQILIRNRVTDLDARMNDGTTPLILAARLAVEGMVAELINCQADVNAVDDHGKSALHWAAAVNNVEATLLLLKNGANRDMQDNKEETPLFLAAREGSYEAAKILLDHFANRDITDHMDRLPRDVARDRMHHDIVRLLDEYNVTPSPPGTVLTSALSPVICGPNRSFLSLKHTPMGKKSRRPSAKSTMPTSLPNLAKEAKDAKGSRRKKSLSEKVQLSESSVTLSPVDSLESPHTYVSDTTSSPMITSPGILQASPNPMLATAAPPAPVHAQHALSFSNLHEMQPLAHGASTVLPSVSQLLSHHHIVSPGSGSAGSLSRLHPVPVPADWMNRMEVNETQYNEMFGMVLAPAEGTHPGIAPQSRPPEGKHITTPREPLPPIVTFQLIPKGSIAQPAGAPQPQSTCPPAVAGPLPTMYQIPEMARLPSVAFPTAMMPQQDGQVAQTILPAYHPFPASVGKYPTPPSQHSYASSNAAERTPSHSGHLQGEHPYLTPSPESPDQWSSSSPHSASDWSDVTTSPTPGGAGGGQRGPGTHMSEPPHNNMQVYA
Sequence of Neurogenic locus notch homolog protein 3 (Homo sapiens) (Q9UM47 whole entry, looked up): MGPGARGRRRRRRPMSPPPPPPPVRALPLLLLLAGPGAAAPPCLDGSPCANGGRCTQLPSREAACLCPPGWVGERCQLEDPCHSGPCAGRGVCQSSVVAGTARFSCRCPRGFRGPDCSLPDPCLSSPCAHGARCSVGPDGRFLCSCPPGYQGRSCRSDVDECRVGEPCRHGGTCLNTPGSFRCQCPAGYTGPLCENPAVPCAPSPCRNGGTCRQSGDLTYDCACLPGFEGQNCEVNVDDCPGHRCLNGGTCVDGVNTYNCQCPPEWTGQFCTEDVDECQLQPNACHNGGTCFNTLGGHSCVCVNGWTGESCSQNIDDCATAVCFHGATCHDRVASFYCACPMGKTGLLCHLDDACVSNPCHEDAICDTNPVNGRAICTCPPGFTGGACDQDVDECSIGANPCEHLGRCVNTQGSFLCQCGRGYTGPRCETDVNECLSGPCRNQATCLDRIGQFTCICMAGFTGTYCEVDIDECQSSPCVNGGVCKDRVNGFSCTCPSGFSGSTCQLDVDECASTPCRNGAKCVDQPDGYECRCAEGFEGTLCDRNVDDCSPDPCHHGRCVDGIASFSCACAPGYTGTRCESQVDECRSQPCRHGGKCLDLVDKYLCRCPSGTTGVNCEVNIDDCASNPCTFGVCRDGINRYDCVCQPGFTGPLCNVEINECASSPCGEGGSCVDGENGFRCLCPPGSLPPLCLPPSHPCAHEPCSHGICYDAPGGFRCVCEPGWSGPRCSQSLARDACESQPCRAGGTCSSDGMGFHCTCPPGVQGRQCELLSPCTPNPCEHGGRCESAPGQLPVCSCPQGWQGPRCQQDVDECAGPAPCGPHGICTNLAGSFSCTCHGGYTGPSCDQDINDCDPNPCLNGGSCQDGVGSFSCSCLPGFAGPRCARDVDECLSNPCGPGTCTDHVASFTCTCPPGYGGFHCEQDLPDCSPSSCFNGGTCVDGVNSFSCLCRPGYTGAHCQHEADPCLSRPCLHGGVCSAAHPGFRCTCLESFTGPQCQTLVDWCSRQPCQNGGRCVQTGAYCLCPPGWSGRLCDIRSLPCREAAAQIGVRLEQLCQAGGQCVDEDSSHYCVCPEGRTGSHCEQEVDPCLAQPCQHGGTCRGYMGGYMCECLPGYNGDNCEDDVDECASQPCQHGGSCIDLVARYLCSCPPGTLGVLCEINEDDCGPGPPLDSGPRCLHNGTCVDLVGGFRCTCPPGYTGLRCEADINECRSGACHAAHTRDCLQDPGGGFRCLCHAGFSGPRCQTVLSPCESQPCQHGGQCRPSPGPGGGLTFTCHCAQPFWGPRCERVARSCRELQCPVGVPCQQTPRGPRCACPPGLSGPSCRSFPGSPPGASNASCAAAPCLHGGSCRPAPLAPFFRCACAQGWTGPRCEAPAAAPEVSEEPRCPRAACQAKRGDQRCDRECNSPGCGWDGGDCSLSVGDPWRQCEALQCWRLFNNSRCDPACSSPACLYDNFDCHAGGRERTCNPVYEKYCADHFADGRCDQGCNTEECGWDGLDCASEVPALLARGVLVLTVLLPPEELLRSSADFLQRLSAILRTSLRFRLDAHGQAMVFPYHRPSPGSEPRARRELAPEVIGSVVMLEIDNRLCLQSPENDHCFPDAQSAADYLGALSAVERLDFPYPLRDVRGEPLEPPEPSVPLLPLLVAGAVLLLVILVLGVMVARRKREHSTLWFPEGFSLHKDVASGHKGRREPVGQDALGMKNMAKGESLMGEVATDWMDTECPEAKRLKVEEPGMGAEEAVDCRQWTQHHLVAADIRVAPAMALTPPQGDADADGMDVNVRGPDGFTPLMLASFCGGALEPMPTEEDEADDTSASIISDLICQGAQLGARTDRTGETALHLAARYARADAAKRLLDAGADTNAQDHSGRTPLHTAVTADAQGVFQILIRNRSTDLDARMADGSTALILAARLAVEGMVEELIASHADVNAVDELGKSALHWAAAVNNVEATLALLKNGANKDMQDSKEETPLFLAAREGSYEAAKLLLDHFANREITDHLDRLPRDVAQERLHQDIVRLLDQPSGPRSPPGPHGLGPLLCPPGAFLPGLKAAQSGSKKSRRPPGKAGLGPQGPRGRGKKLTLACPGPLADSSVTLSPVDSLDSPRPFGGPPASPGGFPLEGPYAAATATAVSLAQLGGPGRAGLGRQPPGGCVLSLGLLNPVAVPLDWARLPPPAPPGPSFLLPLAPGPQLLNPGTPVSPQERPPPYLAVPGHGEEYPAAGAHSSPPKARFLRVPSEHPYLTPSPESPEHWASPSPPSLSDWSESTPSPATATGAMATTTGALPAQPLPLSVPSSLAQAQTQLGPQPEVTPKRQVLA

Turning to `C=CCN(Cc1ccccc1)C(=O)C1N(CCCCCCO)C(=O)C2C(C(=O)O)C3C=CC21O3` (stereo not given), the composite z-score in assay [1] is 1.09 and 1.2; in assay [2], -1.16 and -1.37; in assay [3] it was -0.236 and -0.323; in [4], -1.2 and -1.78; in assay [5] it was -1.18 and -1.23; in assay [6], 0.614 and 0.705. In addition, the composite z-score in assay [7] was 1.41 and 1.4; in [9], -0.841 and -0.708; in assay [10], -0.5 and -0.204; in assay [11] it was -0.487 and -1.4; in assay [15], 1.83 and 1.79; in [17], -0.0265 and 0.0515. Also, the composite z-score in assay [18] is -1.9 and -1.38; in assay [19] it was -1.59 and -0.439; in assay [20], -0.322 and -0.246. For the same compound, the z-score was 0.639 (inactive) and -0.331 (inactive) in assay [8]; 0.101 (inactive) and -1.39 (inactive) in [12]; 0.624 (inactive) and -0.642 (inactive) in assay [13]; -0.889 (inactive) and -1.51 (inactive) in assay [14]; -0.142 (inactive) and 1.19 (inactive) in assay [16].
As to `Cc1ccc(S(=O)(=O)N[C@H]2COC(=O)[C@@H](Cc3ccccc3)NC(=O)[C@@H](C)COC(=O)CC=C[C@@H]2C)cc1`, the composite z-score in assay [1] was -0.547 and -0.267; in assay [2], 0.811 and 0.656; in [3], -0.177 and -0.145; in [4], 0.0514 and 0.209; in [5], -0.311 and 0.0627; in assay [6] it was -0.355 and -0.215. Further, the composite z-score was -0.721 and 0.219 in assay [7]; -0.169 and -0.0364 in [9]; -0.429 and -0.0994 in assay [10]; -0.0829 and 1.56 in assay [11]; -0.872 and 0.969 in assay [15]; -0.212 and -0.0726 in assay [17]. Also, the composite z-score was 0.3 and 0.541 in assay [18]; -0.587 and 0.629 in [19]; -0.0952 and -0.0661 in assay [20]. For the same compound, the z-score is 1.23 (inactive) and 1.04 (inactive) in [8]; -0.248 (inactive) and -0.666 (inactive) in assay [12]; 0.209 (inactive) and 0.195 (inactive) in assay [13]; -0.342 (inactive) and -0.348 (inactive) in assay [14]; 0.205 (inactive) and 0.134 (inactive) in assay [16].
As to `CCOC(=O)C[C@H]1[C@H](OC(=O)c2ccccc2-c2ccccc2)[C@@H](NC(=O)Cc2ccc(OC)cc2)c2cc(OCCCO)ccc2N1C(=O)Cc1ccc(OC)cc1`, the composite z-score in assay [1] was 0.169 and 0.18; in [2], 0.22 and 0.0916; in [3], 0.0811 and -0.0737; in assay [4], 0.473 and -0.0644; in [5], -0.386 and -0.0483; in assay [6], 0.621 and -0.428. Besides, the composite z-score was 0.927 and -0.835 in assay [7]; 0.492 and 0.0474 in [9]; -0.0994 and -0.199 in [10]; 0.407 and -0.949 in assay [11]; 1.46 and -0.199 in assay [15]; 0.139 and -0.176 in assay [17]. Further, the composite z-score is 0.0766 and -0.182 in assay [18]; 0.784 and -0.204 in assay [19]; 0.0084 and -0.142 in assay [20]. Also, the z-score in [8] was -0.848 (inactive) and -0.382 (inactive); in assay [12] it was -0.0142 (inactive) and -0.0701 (inactive); in [13], -0.572 (inactive) and 0.18 (inactive); in assay [14], 0.843 (inactive) and 0.39 (inactive); in assay [16], 2.39 (inactive) and -0.335 (inactive).
With `COC(=O)C1=C(C)N(Cc2ccccc2)[C@]23O[C@](C(=O)OC)(C(=O)N2[C@@H]1c1ccccc1)[C@@H](c1ccccc1)[C@@H]3C(=O)c1ccccc1`, the composite z-score in assay [1] is -0.139 and -0.413; in [2] it was 0.458 and -0.235; in assay [3], -0.0716 and -0.0931; in assay [4] it was 0.236 and 0.391; in assay [5], 0.789 and 0.499; in [6] it was 0.489 and -0.621. Also, the composite z-score was 0.428 and 0.602 in assay [7]; 0.398 and 0.155 in assay [9]; -0.132 and -0.226 in assay [10]; 0.618 and 0.917 in [11]; 0.869 and 0.031 in assay [15]; -0.185 and 0.0062 in [17]. In addition, the composite z-score in assay [18] was 0.115 and 0.974; in assay [19] it was 0.58 and 0.216; in assay [20] it was 0.0557 and -0.0428. Besides, the z-score in assay [8] is -0.0163 (inactive) and 0.21 (inactive); in assay [12], -1.15 (inactive) and -0.583 (inactive); in assay [13], -3.18 (inactive) and -1.19 (inactive); in [14], -1.82 (inactive) and -0.776 (inactive); in assay [16] it was -0.0517 (inactive) and 0.951 (inactive).
With `C=C[C@@H](C)[C@H](O)c1ccc(O)c2ccccc12`, the composite z-score in [1] was -0.0835 and 0.0226; in assay [2], 0.0628 and -0.136; in [3], -0.182 and -0.24; in [4] it was -0.455 and -0.788; in assay [5], -0.889 and -2.07; in assay [6], -0.0351 and -0.653. The composite z-score in assay [7] is -0.728 and -0.279; in [9], -0.938 and -1.14; in assay [10], 0.0373 and -0.261; in assay [11] it was 0.849 and -0.813; in [15], 1.26 and 0.149; in assay [17] it was -0.254 and -0.233. The composite z-score was 0.753 and -0.896 in assay [18]; -0.0801 and -1.72 in [19]; -0.244 and -0.399 in assay [20]. In addition, the z-score in [8] is -0.431 (inactive) and 0.2 (inactive); in [12] it was -0.647 (inactive) and -0.84 (inactive); in [13], -7.96 (inactive) and -7.6 (inactive); in assay [14] it was 3.63 (inactive) and 2.2 (inactive); in [16] it was 1.32 (inactive) and 0.1 (inactive).
For `C=CCN(Cc1ccccc1)C(=O)C(c1cccs1)N(C(=O)/C=C\C(=O)O)c1ccc(CCO)cc1` (stereo not given), the composite z-score in assay [1] was 1.05 and 0.697; in assay [2], -1.89 and -1.8; in assay [3], -0.175 and -0.232; in assay [4] it was -1.05 and -0.73; in [5], -1.36 and -1.96; in [6] it was -0.789 and -0.264. Also, the composite z-score is 1.25 and 1.43 in [7]; -0.966 and -0.865 in assay [9]; -0.369 and 0.205 in assay [10]; -0.0611 and -0.636 in [11]; 3.59 and 1.9 in assay [15]; -0.0927 and -0.205 in assay [17]. Besides, the composite z-score in assay [18] was -2.05 and -1.63; in assay [19] it was -1.46 and -0.922; in [20] it was -0.239 and -0.321. For the same compound, the z-score in assay [8] was 0.0388 (inactive) and -0.725 (inactive); in [12] it was -0.0499 (inactive) and -0.0798 (inactive); in assay [13], -0.0594 (inactive) and 0.33 (inactive); in assay [14], -0.184 (inactive) and 0.0995 (inactive); in assay [16], 0.478 (inactive) and -0.0137 (inactive).
Turning to `C=CCN(C(=O)C1N(C(C)(C)CO)C(=O)C2C(C(=O)O)C3C=CC21O3)C(C)(C)C` (stereo not given), the composite z-score in assay [1] is 0.974 and 1.67; in assay [2] it was -1.54 and -0.705; in assay [3], -0.232 and -0.112; in assay [4], -1.48 and 0.207; in assay [5], -2.19 and -1.87; in assay [6], -0.396 and 0.389. Further, the composite z-score in assay [7] was 0.154 and 1.46; in assay [9] it was -1.37 and -1.24; in [10], -0.427 and -0.0994; in assay [11] it was -0.805 and -0.846; in assay [15], -0.139 and 1.91; in [17], 0.003 and 0.146. The composite z-score is -2.82 and -3.2 in assay [18]; -1.74 and -1.4 in assay [19]; -0.347 and -0.228 in [20]. In addition, the z-score in [8] was 0.198 (inactive) and -0.0048 (inactive); in assay [12], 0.69 (inactive) and 1.34 (inactive); in [13] it was 0.53 (inactive) and 0.365 (inactive); in assay [14] it was 0.961 (inactive) and 1.35 (inactive); in assay [16], -0.0599 (inactive) and 0.474 (inactive).

The record behind these values is PubChem BioAssay.
